# The list shows a part of the results. Inconclusive results are not listed. Activity calls are given as the source filed them. Calls follow the shape of the dose curve; as a rule, active = well fitted curve in the direction sought with a large enough effect; inconclusive = small, poorly fitted or top-dose-only effect, or another doubt; inactive = no such curve, though single readings can be large or run the other way.
# Target: Glutathione reductase, mitochondrial (Homo sapiens) (UniProt P00390)
# Sequence (P00390 whole entry, looked up): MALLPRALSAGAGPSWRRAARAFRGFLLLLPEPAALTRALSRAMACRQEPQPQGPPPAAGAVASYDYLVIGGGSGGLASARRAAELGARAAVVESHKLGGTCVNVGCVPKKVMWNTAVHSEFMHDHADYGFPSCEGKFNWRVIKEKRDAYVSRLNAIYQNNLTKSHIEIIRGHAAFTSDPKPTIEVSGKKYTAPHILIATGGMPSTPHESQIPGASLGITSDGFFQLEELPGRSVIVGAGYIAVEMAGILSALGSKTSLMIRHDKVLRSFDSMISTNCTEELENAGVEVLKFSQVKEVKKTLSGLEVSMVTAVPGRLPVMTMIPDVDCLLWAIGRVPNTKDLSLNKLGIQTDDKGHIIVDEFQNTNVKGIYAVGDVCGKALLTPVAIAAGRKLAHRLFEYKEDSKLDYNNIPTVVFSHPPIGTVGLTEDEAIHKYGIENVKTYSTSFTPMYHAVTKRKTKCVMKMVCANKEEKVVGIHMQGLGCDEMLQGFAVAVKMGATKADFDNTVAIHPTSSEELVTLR
# Assay: qHTS Assay for Inhibitors of Mammalian Selenoprotein Thioredoxin Reductase 1 (TrxR1): Counterassay in Glutathione Reductase (GR)
# Description: The selenoprotein thioredoxin reductase (TrxR; EC 1.8.1.9) is a FAD containing homodimeric pyridine nucleotide-disulfide oxidoreductase with many cellular roles. Together with NADPH and its prime substrate thioredoxin (Trx), the enzyme forms the core of the Trx system. The mammalian Trx system exerts a wide spectrum of functions including redox regulation, antioxidant defense, regulation of transcription factors as well as support of cell growth and replication. Many of these functions involve the reduction of Trx, which may subsequently reduce a number of different substrates including ribonucleotide reductase, peroxiredoxins or NFkB. Mammalian TrxR itself also has a broad substrate specificity, reducing both protein and non-protein substrates, including low molecular weight compounds such as dehydroascorbate, lipoic acid, ubiquinone, and juglone. […]
# Three microliters of reagents (100 microM NADPH and 60 nM hGR or 100 microM NADPH as no-enzyme control) was dispensed into 1,536-well black clear-bottomed plates (Buffer: 0.1 M potassium phosphate, pH 7.4/10 mM EDTA, 0.01 % Tween-20). […] The plate was transferred to a ViewLux high-throughput CCD imager (Perkin-Elmer, Wellesley, MA) where kinetic measurements (one read per 5 min for 6 reads, total time 25 min) of the TNB absorbance was acquired using a 405 excitation filter.
compound,measurement,value
COc1ccc(-c2nc(CS(=O)CC(=O)N3CCC4(CC3)OCCO4)c(C)o2)cc1 (stereo unspecified),outcome,inactive
